PubChem BioAssay AID1903 (Southern Research Specialized Biocontainment Screening …, 2009)
Hit rate of the full screen: of about 310,000 compounds, about 1,200 (0.39%) were called active. The rule behind the calls is not given here. These entries were drawn from the full list. Measured potencies and affinities stand elsewhere.

What follows are molecules tested against Large T antigen (Simian virus 40) (UniProt P03070) (assay: SV40 large T antigen inhibitors, biochemical (AID 1903)). Settings: SV40 large T antigen ATPase/helicase inhibition assay; at 20 µM; hits give high values.
Sequence of Large T antigen (Simian virus 40) (P03070 whole entry, looked up): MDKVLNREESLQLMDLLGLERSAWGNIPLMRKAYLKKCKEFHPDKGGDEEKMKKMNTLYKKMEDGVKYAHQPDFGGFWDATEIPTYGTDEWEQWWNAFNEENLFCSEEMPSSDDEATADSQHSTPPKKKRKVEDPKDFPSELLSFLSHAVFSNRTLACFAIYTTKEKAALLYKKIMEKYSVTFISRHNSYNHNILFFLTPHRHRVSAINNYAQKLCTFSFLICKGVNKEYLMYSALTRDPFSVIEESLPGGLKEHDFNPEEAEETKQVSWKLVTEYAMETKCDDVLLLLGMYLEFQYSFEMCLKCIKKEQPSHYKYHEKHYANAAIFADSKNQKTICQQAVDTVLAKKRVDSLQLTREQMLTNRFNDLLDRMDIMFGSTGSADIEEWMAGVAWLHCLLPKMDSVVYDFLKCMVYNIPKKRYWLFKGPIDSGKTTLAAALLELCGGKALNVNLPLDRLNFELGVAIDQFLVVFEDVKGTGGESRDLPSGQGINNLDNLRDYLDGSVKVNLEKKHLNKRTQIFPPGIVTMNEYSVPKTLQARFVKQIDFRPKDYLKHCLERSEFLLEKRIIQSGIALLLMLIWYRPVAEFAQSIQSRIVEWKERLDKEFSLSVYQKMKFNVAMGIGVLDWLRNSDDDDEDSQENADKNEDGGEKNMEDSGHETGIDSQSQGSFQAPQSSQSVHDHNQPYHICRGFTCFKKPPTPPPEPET

inhibition, inactive:
CC(=O)Nc1ccc(NC(=O)C2CC(=O)N(Cc3ccccc3)C2)cc1 (configuration not stated) 27.7%
O=C(Nc1ccccc1)C1CC(=O)N(Cc2ccccc2)C1 (configuration not stated) 27.5%
COc1ccc2nc(N3C(=O)CC(Cc4cc(C)cc(C)c4)C3=O)sc2c1 (configuration not stated) -1.29%
COc1ccc(OCc2cc(C(=O)NC3CCOCC3)no2)c2ccccc12 12%
O=C1CC(=O)N(Cc2cccs2)C(=O)N1 22.2%
COC(=O)C1=C(C)N(Cc2ccco2)C(=O)C1 23.9%
O=C1C2C(C(=O)N1Cc1ccco1)C1C=CC2C12CC2 (configuration not stated) -1.46%
O=C1c2ccccc2C(=O)N1Cc1ccco1 4.84%
COc1ccc(S(=O)(=O)N2CCCC(C(=O)N3CCOCC3)C2)cc1OC (configuration not stated) 7.49%
CN(C)c1ccc(C(=O)N2CCN(c3cc(C(F)(F)F)nc4ccccc34)CC2)cc1 16.5%
Cc1ccc(Cc2c(C)nc3nc(SCC(=O)NCCCN4CCCC4)nn3c2C)cc1 9.31%
O=C1C(=O)N(Cc2cccnc2)C(c2ccc(Br)cc2)/C1=C(\O)c1ccc2c(c1)OCCO2 (configuration not stated) 8.89%
O=C1/C(=C/c2cccs2)NC(=S)N1C1CC1 9.13%
CN(C)c1ncc(/C=C2/C(=O)NC(=S)N(C3CCCCC3)C2=O)cn1 10.9%
CN(C)c1ccc(/C=C/c2cc[n+](C)cc2)cc1 7.41%
CN(C)c1ccc(/C=C/c2ccncc2)cc1 25.2%
Cn1c(CCc2nc3ccccc3[nH]2)n[nH]c1=S 9.76%
CC(=O)NC1(c2ccccc2)CCN(C(=O)N2CCOCC2)CC1 4.59%
Cc1c(NS(=O)(=O)c2ccccc2F)c(=O)n(-c2ccccc2)n1C 3.58%
O=C(Nc1ccc2c(c1)CCC2)c1cccc(OC(F)F)c1 15.1%
CC(=O)Nc1ccc(NC(=O)CS(=O)(=O)c2cn(CC(=O)N3CCC(C)CC3)c3ccccc23)cc1 21.1%
O=Cc1coc2ccc3ccccc3c2c1=O 12.7%
NC(=S)N/N=C/c1coc2c(ccc3ccccc32)c1=O 10.7%
CC(C)Cn1c(=O)c2c(nc3n2CC(C)CN3Cc2ccccc2)n(C)c1=O (configuration not stated) 9.7%
Cc1cc(C)n(-c2nc3ccccc3c(=O)n2OCC(=O)Nc2c(C)cccc2C)n1 1.06%
O=C1c2cccnc2C(=O)N1Cc1ccc(S(=O)(=O)N2CCN(c3ccccc3)CC2)cc1 -3.05%
CCc1ccccc1NC(=O)C1CCCN(c2ncnc3onc(-c4ccc(F)cc4)c23)C1 (configuration not stated) 4.3%
COc1ccc(NC2CCCN(C(=O)CCc3ccncc3)C2)cc1OC (configuration not stated) 35.9%
COc1ccc(NC2CCCN(Cc3cccc4cnccc34)C2)cc1 (configuration not stated) 30.9%
COc1cc(/C=C2\SC(c3ccccc3)=NC2=O)cc(Cl)c1O 33.2%
COc1ccc(Br)cc1/C=C/C(=O)NC(=S)Nc1ccc(Cl)c(C(=O)O)c1 25.5%
CC(=O)Nc1ccc2oc(-c3cc(F)c(F)cc3Cl)nc2c1 0.785%
Cc1ccc2c(c1)NC(=O)C(CC(=O)O)O2 (configuration not stated) 3.98%
CCOC(=O)/C=C1\Nc2ccccc2OC1=O 28.2%
CCCN(CCC)S(=O)(=O)c1ccc(NC(=O)C2CCCO2)cc1 (configuration not stated) 3.88%
N/C(COc1ccc(C(=O)O)cc1)=N\O 0.11%
OCCNc1c2ccccc2nc2ccccc12 12.6%
COc1ccc(CCNc2c3ccccc3nc3ccccc23)cc1OC 11.5%
CCN(CC)CCN1C(=O)C(O)=C(C(=O)c2sc(C)nc2C)C1c1cccnc1 (configuration not stated) 2.43%
CCN(CC)CCN1C(=O)C(O)=C(C(=O)c2cc3ccccc3o2)C1c1cccnc1 (configuration not stated) 2.07%
O=C(O)CC(NS(=O)(=O)c1cccc2nsnc12)c1ccc(F)cc1 (configuration not stated) 0.56%
O=c1[nH]n(-c2ccccc2)c(=O)c2ccccc12 3.85%
O=c1c2ccccc2c2ccccc2c(=O)n1-c1ccccc1 4.04%
COc1cccc(C(=O)Nc2cc(OC)ccc2NC(=O)c2ccco2)c1 17.6%
Nc1ccc2c(c1)C(=O)C(=O)c1ccccc1-2 15.6%
NCCN=C1NS(=O)(=O)c2ccccc21 7.44%
COc1ccc(Nc2nc3ccccc3nc2NS(=O)(=O)c2ccc(NC(C)=O)cc2)cc1 12.8%
CC(=O)Nc1ccc(Nc2nc3ccccc3nc2NS(=O)(=O)c2ccccc2)cc1 23.5%
CC(=O)Nc1ccc(S(=O)(=O)Nc2nc3ccccc3nc2Nc2ccc(S(N)(=O)=O)cc2)cc1 6.12%
CC(=O)Nc1ccc(S(=O)(=O)Nc2nc3ccccc3nc2Nc2ccccc2)cc1 1.54%
Cn1c(=O)c(C(=O)c2ccc(S(C)(=O)=O)c(Cl)c2Cl)c(O)c2ccccc21 17%
Cn1cc(C(=O)NCCO)c(=O)c2ccccc21 -1.83%
O=C(CSc1nnc(-c2ccccc2)n1CC1CCCO1)N1CCCC1 (configuration not stated) 12.8%
Cc1nnc2ccc(-c3cccc(NS(=O)(=O)c4ccccc4Cl)c3)nn12 10.3%
CSc1ccccc1N=Cc1nc(-c2ccccc2)oc1O 8.02%
Cc1cccc(NCC(=O)c2c(N)n(C)c(=O)n(C)c2=O)c1C 4.72%
COC(=O)CN1C(c2cccc(Cl)c2)=Nc2ccc(Cl)cc2C1c1ccccc1 (configuration not stated) 7.04%
COc1ccc(/C=N/n2c(-c3n[nH]c4c3CCC4)n[nH]c2=S)cc1OC 23.9%
COc1cccc(/C=N/n2c(SC)nnc2-c2ccccc2)c1O 26.3%
COc1cccc(/C=N/n2c(-c3cc(C)[nH]n3)n[nH]c2=S)c1OC 26.8%
COc1cc(/C=N/n2c(C3CCCCC3)n[nH]c2=S)cc(OC)c1O 10.8%
COc1cc(/C=N/n2c(C3CCCCC3)n[nH]c2=S)ccc1O 21%
COc1cc(/C=N/n2c(-c3cc(C)[nH]n3)n[nH]c2=S)cc(OC)c1O 24.5%
COc1ccc(CCNC(=O)CN(C)S(=O)(=O)c2ccc(Br)s2)cc1OC -4.17%
Cc1c(Cc2ccccc2)c(=O)oc2c(C)c(OCc3nn[nH]n3)ccc12 11.2%
CCN1CCc2c(OCC(=O)Nc3ccc4c(c3)OCCO4)cccc2C1=O 1.06%
Cc1cc(C)c(S(=O)(=O)c2ccc(Cl)cc2)c(=O)[nH]1 7.48%
CCOc1ccc(-c2[nH]nc3c2C(c2ccc4c(c2)OCO4)C(C#N)=C(N)O3)cc1OC (configuration not stated) 17%
O=C(CN(c1ccccc1Cl)S(=O)(=O)c1ccccc1)N/N=C/c1ccccc1C(=O)O 9.75%
CC(=O)N1CCN(CC(=O)Nc2sccc2C#N)CC1 4.43%
CCOc1ccccc1NC(=O)C1CC2CCCC(C1)C2=O (configuration not stated) 14.6%
CCc1ccccc1NC(=O)Cn1c(=O)n(-c2ccc(CC(=O)NCC3CCCO3)cc2)c(=O)c2ccccc21 (configuration not stated) 23.2%
O=c1cc(-c2ccc([N+](=O)[O-])cc2)c2ccc(O)cc2o1 9.32%
CN(C)Cc1c(O)ccc2c(=O)c(-c3ccc(Cl)cc3)coc12 2.49%
COc1ccc(-n2cnnc2SCCC#N)cc1 2.92%
COc1cc(CNC(C)(C)C)ccc1OCC(=O)NC(C)(C)C 12.2%
CCOc1cc(CNc2ccc3c(c2)OCCO3)cc(Br)c1OCC(N)=O 32.4%
CCOc1cc(CNc2ccc(N3CCCCC3)cc2)cc(Br)c1OCC(=O)NC(C)(C)C 19.5%
COc1cc(CNc2ccc(N3CCOCC3)c(C(=O)O)c2)ccc1OCC(N)=O 14%
COc1cc(CNCCN2CCOCC2)ccc1OCC(=O)NC(C)(C)C 3.18%
COc1cc(CNCCCN2CCOCC2)ccc1OCC(=O)NC(C)(C)C -1.04%
O=C(c1cc2ccccc2o1)n1nnc2ccccc21 3.13%
CC(C)(C)NS(=O)(=O)c1cc(C(=O)Nc2sccc2C#N)ccc1Cl 8.52%
COc1cc(NC(=O)C2CCCN(S(=O)(=O)c3ccc4c(c3)oc(=O)n4C)C2)cc(OC)c1 (configuration not stated) 1.24%
O=C(O)CSCC(=O)N1CCN(c2nc3cc(Cl)ccc3s2)CC1 8.15%
C=CCNC(=O)c1ccccc1NS(=O)(=O)c1ccccc1 4.06%
CCN(CC)CCNC(=O)c1cn(-c2ccccc2)nc1-c1cccs1 12.7%
c1coc(-c2nc3ccccc3nc2-c2ccco2)c1 50.2%
c1ccc(-c2nc(-c3ccco3)cs2)nc1 23.7%
Nc1nc(-c2ccc(-n3nncc3-c3ccco3)cc2)cs1 13.1%
c1coc(-c2nnc(-c3ccco3)nn2)c1 63.8%
COc1ccc(-c2csc(C)n2)cc1Br 10.3%
COc1ccc(-c2csc(C)n2)cc1 13.6%
Oc1ccccc1-c1csc(-c2ccccc2)n1 6.78%
Cc1nc(-c2ccccc2)cs1 12.6%
COc1ccc(-c2csc(-c3ccc(O)cc3)n2)cc1 21%
COc1ccc(-c2csc(C)n2)cc1OC 2.09%
